Results on 66 sequences are retold here after PubChem BioAssay AID1159506 (National Center for Advancing Translational Sciences (NCATS), 2015).

Over roughly 59,000 sequences, the read-out has its median near -0.00055; the lowest 2% begin near -2. The entries come from a sample that favours the lowest values as a whole.

The test can be described thus: Identification of proteins required for the processing of the EWS-FLI1 nascent transcript.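 Also: robust z of luciferase light less the median z of siRNAs with the same seed.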 The conditions noted are these: TC32 Ewing sarcoma NR0B1-luc vs CMV-luc (EWS-FLI1 target promoter against control promoter), 48 h; screened at 20 nM (by protocol). As for the experimental part:
Ewing sarcoma (ES) cells depend on the EWS-FLI1 fusion transcription factor for cell survival. Using an assay of EWS-FLI1 activity and genome-wide siRNA screening we have identified proteins required for the processing of the EWS-FLI1 nascent transcript. Parallel genome-wide siRNA-mediated RNAi screens were conducted in Ewing sarcoma TC32 cell lines expressing a luciferase (luc) reporter protein driven by either the promoter of the EWS-FLI1 target gene NR0B1 (TC32-NR0B1-luc) or the CMV promoter (TC32-CMV-luc). Luciferase activity was assessed 48 hours post siRNA-transfection.
Twenty microl of serum-free media containing Lipofectamine RNAiMax (0.05 microl) was added to wells containing siRNA (0.8 pmol). Lipid and siRNA were allowed to complex for 45 min at ambient temperature before addition of 600 cells in RPMI-1640, 20% FBS to yield final transfection mixtures containing 20 nM siRNA in RPMI-1640, 10% FBS. Luciferase expression was measured using OneGlo (Promega, Madison, WI). The genome-wide screening campaign was conducted using Ambion's human genome library version 4.1 (Ambion, Austin TX). This library targets approximately 21000 human genes, three siRNAs per gene. Each siRNA is arrayed in an individual well of a 384-well plate. Parallel transfections were conducted in TC32-NR0B1-luc and TC32-CMV-luc cell lines and luciferase expression (OneGlo, Promega) was assayed 48 h later on a PerkinElmer Envision 2104 Multilabel plate reader (PerkinElmer, Waltham, MA). Qiagen's AllStars Negative control was incorporated on all screening plates for normalization (16 wells per plate). Qiagen, Germantown, MDsiGL4 was incorporated as a positive transfection control (16 wells per plate) on all plates. […] The raw luciferase data for the NR0B1- and CMV-luc screens were normalized and z-score-MAD transformed using standard methods (Chung et al., 2008). The miRNA-like seed sequence of every siRNA was determined and the median z-score for all siRNA sequences with the same seed sequence was calculated. This z-score was subtracted from the z-score associated with each siRNA with that seed sequence to generate a seed-adjusted z-score value (Z) that was used when the results for the three siRNAs corresponding to each gene were compared (Marine et al., 2012)
UCCUUUAACAACAAGUUGU against IL10: the seed-corrected z-score is -0.0724.
Under ACAUCCUUAAGAAAUAUGG against PLEKHA2 stands -0.563.
Sequence UUCUCAUCAAGCUGUCUCC against SH3RF2 registered a seed-corrected z-score of 0.136.
Under UGUACAUAGACGGUGAGGC against CD200 stands 0.299; under UGAGUUUGAACCCAAAAGU against IGFL4, 1.44.
Under AUGGUCUUCACUCUUGUGC against CCR9 stands -3.14.
Under UGUCUAAUAAGGCCUGAGC against ZFP3 stands -0.177; under GUGUGCAUCAGAUGCUCUG against NUTM2F, 1.15; under UCAUUGUUGAGGUGCGUGA against CDK5R1, 1.16.
UCGGUUGCGAAUCAGAAUC against NOTCH2: the seed-corrected z-score is -2.01.
Next, UUUCUCAUCAAAGAACUCC against PPP2R1A: -0.546.
With UUUUGUAUGUAGACAUUGG against DEFB135, the seed-corrected z-score was -0.8.
Under UUCUUUAUCUCGAUGAUGC against FAM117B stands -3.46; under UGAGUCAAUGAUGCGCUUC against SFN, 2.54; under AACUCUAUCUUGUAAAGGC against ZKSCAN3, 0.0258.
UUUCAUCUGAAGACAGGAC against DDIT3 returned a seed-corrected z-score of -1.09.
Under AAACGGAGUCGUAGGAUCC against BMP15 stands -0.603.
Next, UUGAGUAAGAACUUUAUCC against SMAD1: -2.45; UGAGGUACAGUGAACAAGG against TMEM110: -0.57; AAGUUGGUGAUUAAUCUCC against DERL2: -0.311.
Next, UGUUAUUGAAGAUGUCAGC against SLF2: -2.1.
UGUAUUACAAUAUUCCUUC against LACE1 returned a seed-corrected z-score of -0.00635.
For UAUUACUCAGCAGCUUUGC against TIPIN, the seed-corrected z-score was -0.378.
Under UUCACUUUCAGAUCGGGAC against C18orf25 stands -1.35; under AUCCGUACGCCUCCGAUUC against PCSK4, -0.594; under UGUUUUUGAAGUUAGAUCU against LOC728999, 1.08.
Next, AUAGGUACUGCACUGCAGG against GPS2: -0.377; AACGAUGAUAGAAUUUACG against CLEC16A: -2.32.
Next, UUCACGUUCAUUGCAGUCU against RAB5C: -1.4.
On to UGGGUGAUAAGAAAAACAG against CD40LG, for which the seed-corrected z-score is -0.837.
Under UACAGUGCAGGAUCUUCUC against NBL1 stands -0.461.
Under UAAUGACAUAUCGACAUUU against MIDN stands -0.523; under UAUAAGUCUGGGAUAUCUG against CATSPERD, -0.549; under UAGCCGACAAAACAACAUC against HEATR1, -0.424.
Next, UGGUAGUUCACGUUGAGCC against CASKIN2: -2.53; UUUCUUAGAAAUGAGGUGA against OVOL1: -0.287.
Turning to UGCUGAAACCUUGAUGUGC against CRTC3, the seed-corrected z-score was determined as 1.11.
Under UCCUUUUCCACGACCAUCG against CCR2 stands -1.29.
Next, UAUGUGCUUACUAGGGUCA against SSR3: -0.244.
Under UUCGUUCCAACAUAGGCUG against AGBL1 stands -2.49.
For the sequence UUAGGUAAUACACUAUUUG against THAP2, the seed-corrected z-score was 0.091.
Next, UUUACAGCUGAUGAUAUGG against RWDD4: -0.249; AAGCGGGAUGAAGAAAUCC against GSX2: 3.22; UCCCGGUACAUGUUGUGGG against RPL18A: -2.34.
Next, ACUGCUUUGACAUCUGGGC against SNF8: -0.699; UCAGGGUUAGAGGUAGUGG against SMCR8: 0.401; UCUGUUAGCAGCUGGUUUG against SH3D19: -2.01.
Under UUCUAGAUUAUUAUAGGAC against LRFN5 stands -0.0413.
For the sequence UUCUGCUUCCGGUAAAUGC against SH3TC1, the seed-corrected z-score turned out to be -0.467.
Next, UUCUCAAUGAUAUUAUGGG against SREBF2: -0.569; UAGAUUUUAAACAUCCUUG against FAS: 0.417.
Next, AAGAGAAUCAAAAUAGUGG against GPR63: -0.548.
Next, ACAGCACCUAGCAUGAUUG against HIGD1B: 1.03; UUUCAUCUCAUCGAGGAAG against LDOC1: -2.02; UUCAUGUUCAGAGUCAACG against SSRP1: 1.02.
Take UGUUAAGUAGAAAAUAACC against CD83: the seed-corrected z-score is 0.552.
Under UACAAGCCCAGUUGAGAUC against DSTNP4 stands -0.547.
For UUGAGAUAGGCUGAGACCU against TMPRSS4, the seed-corrected z-score was -0.502.
Regarding UUUAUAUCCAUAUCCUUUC against PPIC, the seed-corrected z-score was 0.0569.
In the case of AAAGAAGGAAUUGAGAUUC against RAPGEF3, the seed-corrected z-score was 0.508.
Next, UCUGGAUCGAGGAAGCGAG against GNLY: -2.28; UUCUUGAUCUUGGAUCUUU against DLX5: -0.846; UCUCGAUUUAGCUUAGGCC against SKP2: -0.249.
Under UCUGUGUAGCUCGGACACC against OR7E24 stands -0.966; under UUCAGUAGAAGUUUCAUCU against POLR2H, -3.55; under UUGGGCUUCUUCCUAAUGC against SLC16A3, -0.147.
